Compound activity from PubChem.
DENV2 CPE rescue: DENV2-induced cell death inhibition | DENV2-infected cells, cytopathic effect rescue, plate reader | CPE inhibition, % at 9.99 µM | 350,000 tested, 1.7% active | AID 651640; in the data active = CPE inhibition above about 20%, passing the limit was not always enough; tested in BHK-21 cells;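 also: 0% = median of neutral control wells and 100% = median of positive control wells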
GSIS activator: primary screen for activators of insulin secretion dependent on glucose, INS-1E cells, GLuc reporter luminescence; INS-1E GLuc reporter insulin secretion, 2-3 h; 370,000 tested, 0.61% active; activation, % at 16.6 µM;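 active = lowest replicate activation of at least 40%, so every replicate reaches that level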;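 also: 0% = median of neutral control wells and 100% = median of IBMX positive control wells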
PGC1a acetyl inh: lowers PGC1a acetylation signal in U2OS cells | 350,000 tested, 0.17% active | AlphaScreen anti-acetyl-lysine; with virally co-expressed GCN5 acetyltransferase | inhibition, % at 15.6 µM;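 active = every replicate shows inhibition of at least 40%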;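 also: 0% = neutral control wells and 100% = positive control wells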
CaV13 FRET inh: Disruptors of the CACNA1D IQ motif to Ca2+-dependent inactivation inhibitor domain association, primary screening, Förster resonance energy transfer in intact living …. HEK cells, CFP/YFP FRET ICDI-IQ, plate reader, 10 min; percent FRET-ratio fall versus neutral wells. inhibition, % at 12.3 µM. 340,000 tested, 0.098% active;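 active = mean replicate inhibition of at least 30% and at least 1% of replicates passing that level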;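 also: 0% = median of the neutral control wells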
ERAP1 inh: blocks human ERAP1 aminopeptidase activity; Q9NZ08; recombinant ERAP1, Leu-AMC fluorescence, 60 min; inhibition, % at 10.7 µM; 340,000 tested, 0.15% active; AID 652197;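 active = mean replicate inhibition of at least 30%, or all replicates individually reaching that 30% level; inactive = mean below 30% and not every replicate reaching it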;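 also: 0% = neutral control wells and 100% = L-leucinethiol positive control wells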
Target sequence (Q9NZ08 whole entry, looked up): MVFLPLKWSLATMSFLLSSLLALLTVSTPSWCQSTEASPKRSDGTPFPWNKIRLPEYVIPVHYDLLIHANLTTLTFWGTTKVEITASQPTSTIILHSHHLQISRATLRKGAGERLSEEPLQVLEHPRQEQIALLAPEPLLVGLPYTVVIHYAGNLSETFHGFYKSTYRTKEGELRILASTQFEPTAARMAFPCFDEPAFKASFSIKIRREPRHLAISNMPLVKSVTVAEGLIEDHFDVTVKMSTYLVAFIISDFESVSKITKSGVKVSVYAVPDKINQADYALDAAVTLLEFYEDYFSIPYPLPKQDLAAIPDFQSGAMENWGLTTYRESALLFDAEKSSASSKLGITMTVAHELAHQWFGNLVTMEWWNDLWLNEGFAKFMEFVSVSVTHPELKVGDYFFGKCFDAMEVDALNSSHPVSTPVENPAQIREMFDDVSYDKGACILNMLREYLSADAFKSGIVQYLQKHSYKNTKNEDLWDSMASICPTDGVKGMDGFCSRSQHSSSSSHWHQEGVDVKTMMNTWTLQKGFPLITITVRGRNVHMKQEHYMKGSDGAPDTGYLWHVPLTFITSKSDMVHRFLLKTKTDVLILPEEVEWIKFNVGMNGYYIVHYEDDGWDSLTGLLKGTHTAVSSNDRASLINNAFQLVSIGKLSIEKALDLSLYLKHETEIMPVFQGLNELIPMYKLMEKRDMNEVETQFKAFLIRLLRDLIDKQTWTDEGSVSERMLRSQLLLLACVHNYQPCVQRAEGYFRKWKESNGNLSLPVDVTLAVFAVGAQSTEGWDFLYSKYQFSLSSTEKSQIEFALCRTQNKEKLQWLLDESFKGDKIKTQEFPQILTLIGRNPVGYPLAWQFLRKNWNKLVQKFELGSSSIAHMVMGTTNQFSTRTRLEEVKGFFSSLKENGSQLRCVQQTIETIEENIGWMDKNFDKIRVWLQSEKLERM
Ecoli rRNA inh: selective bacterial rRNA inhibition in E. coli. E. coli WT GFP vs humanized-ribosome RFP mutants, fluorescence, 24 h; stronger effect = lower value; DMSO median 0, no signal -100. GFP signal change (wild-type ribosome), % (test concentration not listed). 350,000 tested, 1.6% active. AID 720706;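 active = significant combined selectivity score with lowered wild-type GFP, culture density cut under 30%, mutant RFP and density less affected; inactive = any of these conditions unmet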
The depositor's hits bear a star; . = not tested or not shown. A selection: hits, their analogues and other compounds. The true share with any hit is near 3.2%.

SMILES	DENV2 CPE rescue	GSIS activator	PGC1a acetyl inh	CaV13 FRET inh	ERAP1 inh	Ecoli rRNA inh
Cc1[nH]n(-c2ccccc2)c(=O)c1C(=O)c1ccccc1	7.7	5.3	-2.0	-2.6	.	-28.9
Brc1ccc(CN2CCN(Cc3c[nH]c4ccccc34)CC2)cc1	3.5	-44.7	.	-16.0	-2.6	-0.5
O=C(O)C1=C[C@@H](c2ccc(C(F)(F)F)cc2)C[C@@H](OCc2ccc(CO)cc2)O1	3.4	-5.3	8.6	-10.4	10.4	-10.1
C/C(=N\NC(=O)c1cc(-c2ccc(Cl)s2)[nH]n1)c1ccncc1	-3.0	10.1	11.0	-3.0	-2.2	-21.4*
CCCN1C[C@H](C)[C@H](OC)CN(C)C(=O)c2cc(NC(=O)CC(F)(F)F)ccc2OC[C@H]1C	-3.6	28.3	-0.2	.	-1.0	2.5
CC(C)CCN1CC(O)=C(c2nc(-c3ccc(Cl)cc3)cs2)C1=N	.	78.3*	1.4	-2.0	.	.
Oc1c(Br)cc(Br)cc1CNc1cccc2cccnc12	6.6	.	-6.8	-5.3	-1.3	-22.5*
COc1ccc(S(=O)(=O)N(CCc2ccccc2)CC(=O)NCCCO)cc1	.	.	-10.3	.	.	.
CCOc1ccc(CCNC(=O)COc2cc(=O)n(C)c3ccccc23)cc1OCC	-7.9	52.4*	.	-18.1	-13.2	-2.1
COc1ccc(NC(=O)N2C[C@H](O)COC[C@H]3O[C@H](CC(=O)NCc4ccccc4OC)CC[C@@H]32)cc1	-3.1	-6.8	0.2	.	1.5	-1.7
C[C@@H]1CN([C@H](C)CO)C(=O)c2cccc(NS(=O)(=O)c3ccc(Cl)cc3)c2O[C@@H]1CN(C)S(=O)(=O)c1cccs1	76.3*	-13.2	-7.0	.	-4.5	-8.2
COc1ccc(S(=O)(=O)Nc2ccc3c(c2)C(=O)N([C@H](C)CO)C[C@H](C)[C@H](CN(C)S(C)(=O)=O)OCCCC[C@@H](C)O3)cc1	20.3*	29.7	8.9	.	0.2	0.5
COc1ccc(CN(C)C[C@@H]2Oc3c(NC(=O)CCCCCC(=O)Nc4ccccc4N)cccc3C(=O)N([C@@H](C)CO)C[C@H]2C)cc1	-6.3	-6.4	-10.7	.	-2.6	-4.9
CN(C)C(=O)c1ccc(-c2ccccc2[C@@H]2[C@@H](CO)N(C(=O)C3CCCC3)[C@H]2C#N)cc1	15.0	22.1	.	.	4.5	3.1
C/C=C/c1cccc(-c2nc(C(=O)NC3CCC3)cc3c2[C@H](CCO)N([S@@](=O)C(C)(C)C)C3)c1	.	-23.3	.	.	.	-4.0
N#C[C@H]1[C@H](c2ccc(C#CC3CCCC3)cc2)[C@H](CO)N1S(=O)(=O)c1ccccc1	0.5	2.8	0.3	.	4.6	-9.2
C=C1c2cccc(O)c2C(O)=C2C(=O)[C@]3(O)C(O)=C(C(N)=O)C(=O)[C@@H](N(C)C)[C@@H]3[C@@H](O)[C@H]12	-8.6	.	-14.3	.	35.4*	.
O=C(C[C@H]1CC[C@@H](NC(=O)c2cnccn2)[C@@H](CO)O1)NCc1ccccc1F	0.6	5.8	-8.7	.	0.0	-1.3
COc1cccc(Cn2c(NCc3ccccn3)nc3c2c(=O)n(C)c(=O)n3C)c1	.	10.4	.	.	.	.
O=C(Nc1cccc(Cl)c1)c1ccccc1	28.2*	9.4	-1.3	-10.2	.	5.9
COc1ccc(Cc2nc3ccc(C(=O)NCc4cc(C)no4)cc3o2)cc1OC	5.8	7.6	.	-5.1	2.1	7.2
COc1ccc(Cn2nnnc2CN(Cc2cc3ccc(C)cc3[nH]c2=O)C2CCCC2)cc1	.	-26.6	42.1*	.	.	.
Cn1cnc(S(=O)(=O)N[C@H]2CC[C@H](CC(=O)NCC3CCCCC3)O[C@@H]2CO)c1	-1.1	7.0	8.6	.	-3.0	0.7
O=C(NC1CCCC1)N[C@H]1C=C[C@H](CC(=O)N2CCOCC2)O[C@H]1CO	56.8*	0.2	0.1	.	-0.5	2.4
N#Cc1ccc(-c2ccc3c(c2)[C@H]2[C@H](CCN2S(=O)(=O)c2cccc(F)c2)[C@@H](CO)N3)cc1	11.6	5.3	2.7	.	0.2	-6.6
Cc1ccc([C@@H]2CC=C(C(=O)O)[C@H](c3ccc(F)cc3)N2S(=O)(=O)c2ccc(C)cc2)cc1	-2.8	3.5	.	-7.4	-2.9	-9.4
